Experimental data: the supplement of paper PMC12669032

How the values were obtained:
Experiment in all cases: growth AUC relative to DMSO control (median of replicates) (fraction); higher = more growth (less inhibition), active = hit call of the paper
Conditions in all cases: 20 µM; 24 h;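 active = AUC reduced over 20% with Padj below 0.05 in at least 2 of 3 replicates; inactive = otherwise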
Akkermansia muciniphila = system: Akkermansia muciniphila
Summary of the method: (§1)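 Gut bacterial monocultures in mGAM were treated with 20 µM compound (1% DMSO) and grown anaerobically at 37 °C in round-bottom 96-well plates from OD600 0.05. OD600 was read hourly for 24 h, with the minimum OD set to 0. Area under the growth curve was normalised to the plate median of solvent-only wells, or to row and column medians on the industrial chemical plate. Each value is the median of three biological replicates, each grown on a separate day.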

Bacteroides caccae = system: Bacteroides caccae
Summary of the method: as §1

Bacteroides clarus = system: Bacteroides clarus
Summary of the method: as §1

Bacteroides dorei = system: Bacteroides dorei
Summary of the method: as §1

Bacteroides stercoris = system: Bacteroides stercoris
Summary of the method: as §1

[1] = system: Bacteroides thetaiotaomicron
Summary of the method: as §1

Bacteroides uniformis = system: Bacteroides uniformis
Summary of the method: as §1

[2] = system: Bifidobacterium longum subsp. longum
Summary of the method: as §1

Clostridium difficile = system: Clostridium difficile
Summary of the method: as §1

Collinsella aerofaciens = system: Collinsella aerofaciens
Summary of the method: as §1

Measured: growth AUC

CCSc1nc(NC(C)C)nc(NC(C)C)n1
inactive: Akkermansia muciniphila 0.919 | Bacteroides caccae 1.01 | Bacteroides clarus 0.923 | Bacteroides dorei 0.983 | Bacteroides stercoris 0.88 | [1] 0.863 | Bacteroides uniformis 0.948 | [2] 0.984 | Clostridium difficile 1.03 | Collinsella aerofaciens 0.995

CCCCCCCCOC(=O)COc1cc(Cl)c(Cl)cc1Cl
inactive: Akkermansia muciniphila 1.05 | Bacteroides caccae 0.98 | Bacteroides clarus 1 | Bacteroides dorei 0.968 | Bacteroides stercoris 1.11 | [1] 1.01 | Bacteroides uniformis 0.982 | [2] 0.97 | Clostridium difficile 1.02 | Collinsella aerofaciens 0.94

CCNc1nc(Cl)nc(N(CC)CC)n1
inactive: Akkermansia muciniphila 1.06 | Bacteroides caccae 0.995 | Bacteroides clarus 1.01 | Bacteroides dorei 0.986 | Bacteroides stercoris 1.01 | [1] 0.977 | Bacteroides uniformis 0.951 | [2] 1.02 | Clostridium difficile 1.02 | Collinsella aerofaciens 1.03

O=C(O)CNC(=O)c1cnccc1C(F)(F)F
inactive: Akkermansia muciniphila 1.02 | Bacteroides caccae 1 | Bacteroides clarus 1.02 | Bacteroides dorei 0.976 | Bacteroides stercoris 1.07 | [1] 0.99 | Bacteroides uniformis 1.02 | [2] 1.06 | Clostridium difficile 0.924 | Collinsella aerofaciens 0.989

CC(=O)Oc1c(Cl)c(Cl)c(Cl)c(Cl)c1Cl
inactive: Akkermansia muciniphila 0.861 | [2] 0.942 | Collinsella aerofaciens 0.937
active: Bacteroides caccae 0.559 | Bacteroides clarus 0.585 | Bacteroides dorei 0.66 | Bacteroides stercoris 0.448 | [1] 0.565 | Bacteroides uniformis 0.52 | Clostridium difficile 0.784

FC(F)(F)C(=NOCC1OCCO1)c1ccc(Cl)cc1
inactive: Akkermansia muciniphila 1.16 | Bacteroides caccae 0.948 | Bacteroides clarus 1.05 | Bacteroides dorei 0.969 | Bacteroides stercoris 1.34 | [1] 0.991 | Bacteroides uniformis 0.941 | [2] 0.988 | Clostridium difficile 0.904 | Collinsella aerofaciens 0.976

CCCN(CCOc1c(Cl)cc(Cl)cc1Cl)C(=O)NC=O
inactive: Akkermansia muciniphila 1.04 | Bacteroides caccae 0.938 | Bacteroides clarus 0.948 | Bacteroides dorei 0.947 | Bacteroides stercoris 1.07 | [1] 0.94 | Bacteroides uniformis 0.957 | [2] 0.968 | Clostridium difficile 1.01 | Collinsella aerofaciens 0.995

CCOC(=O)c1nc(C(Cl)(Cl)Cl)n(-c2ccc(Cl)cc2Cl)n1
inactive: Akkermansia muciniphila 0.908 | Bacteroides caccae 1 | Bacteroides clarus 1 | Bacteroides dorei 0.99 | Bacteroides stercoris 0.861 | [1] 0.966 | Bacteroides uniformis 0.968 | [2] 0.983 | Clostridium difficile 0.983 | Collinsella aerofaciens 0.952

CC(C)N(C(=O)C(=O)O)c1ccc(F)cc1
inactive: Akkermansia muciniphila 1.04 | Bacteroides caccae 1.02 | Bacteroides clarus 1.03 | Bacteroides dorei 1.02 | Bacteroides stercoris 1.23 | [1] 1.02 | Bacteroides uniformis 0.993 | [2] 1.05 | Clostridium difficile 1.03 | Collinsella aerofaciens 1.01

Cc1cccc(C)c1O
inactive: Akkermansia muciniphila 1.02 | Bacteroides caccae 1.04 | Bacteroides clarus 0.987 | Bacteroides dorei 1.01 | Bacteroides stercoris 1.03 | [1] 1.02 | Bacteroides uniformis 1 | [2] 0.946 | Clostridium difficile 1.03 | Collinsella aerofaciens 1.02

COC1CCC2(CC1)NC(=O)C(c1cc(C)ccc1C)C2O (stereo not given)
inactive: Akkermansia muciniphila 1.08 | Bacteroides caccae 0.974 | Bacteroides clarus 1.04 | Bacteroides dorei 1.02 | Bacteroides stercoris 1.14 | [1] 0.999 | Bacteroides uniformis 1.02 | [2] 1.05 | Clostridium difficile 1.01 | Collinsella aerofaciens 1.05

CCOC(N)=O
inactive: Akkermansia muciniphila 1.13 | Bacteroides caccae 1.01 | Bacteroides clarus 1.02 | Bacteroides dorei 1.04 | Bacteroides stercoris 1.17 | [1] 1.01 | Bacteroides uniformis 1.01 | [2] 1.06 | Clostridium difficile 1.01 | Collinsella aerofaciens 1.01

O=C(O)COc1ccc(Cl)c2cccnc12
inactive: Akkermansia muciniphila 0.981 | Bacteroides caccae 1.03 | Bacteroides clarus 1.03 | Bacteroides dorei 0.976 | Bacteroides stercoris 1.14 | [1] 0.997 | Bacteroides uniformis 1 | [2] 0.99 | Clostridium difficile 0.954 | Collinsella aerofaciens 1.02

COc1nc(N)nc(NC(C)(C)C)n1
inactive: Akkermansia muciniphila 1.01 | Bacteroides caccae 0.996 | Bacteroides clarus 0.965 | Bacteroides dorei 1.03 | Bacteroides stercoris 0.967 | [1] 1.01 | Bacteroides uniformis 1 | [2] 1.01 | Clostridium difficile 0.98 | Collinsella aerofaciens 0.959

S=C([S-])NCCNC(=S)[S-].[Mn+2]
inactive: Akkermansia muciniphila 0.999 | Bacteroides caccae 1.01 | Bacteroides clarus 1.13 | Bacteroides dorei 0.979 | Bacteroides stercoris 1.1 | [1] 1.03 | Bacteroides uniformis 0.991 | [2] 0.996 | Clostridium difficile 0.977 | Collinsella aerofaciens 1

Cc1cccc(C)c1N(C(=O)CCl)C1CCOC1=O (stereo not given)
inactive: Akkermansia muciniphila 1.05 | Bacteroides caccae 0.802 | Bacteroides clarus 0.993 | Bacteroides dorei 0.971 | Bacteroides stercoris 1.1 | Bacteroides uniformis 0.894 | [2] 1.04 | Clostridium difficile 0.966 | Collinsella aerofaciens 0.959
active: [1] 0.647

Cc1cc(C)cc(O)c1
inactive: Akkermansia muciniphila 0.865 | Bacteroides caccae 1.04 | Bacteroides clarus 0.983 | Bacteroides dorei 1.01 | Bacteroides stercoris 1 | [1] 1.01 | Bacteroides uniformis 1 | [2] 0.906 | Clostridium difficile 1.03 | Collinsella aerofaciens 1.02

CCc1cccc(C)c1N(C(=O)CS(=O)(=O)[O-])C(C)COC.[Na+] (stereo not given)
active: [1] 0.727
inactive: Akkermansia muciniphila 1.08 | Bacteroides caccae 0.952 | Bacteroides clarus 0.987 | Bacteroides dorei 0.91 | Bacteroides stercoris 0.951 | Bacteroides uniformis 0.993 | [2] 0.954 | Clostridium difficile 0.991 | Collinsella aerofaciens 0.923

COC(=O)c1ccccc1S(=O)(=O)NC(=O)Nc1nc(OC(F)F)cc(OC(F)F)n1
inactive: Akkermansia muciniphila 0.91 | Bacteroides caccae 1 | Bacteroides clarus 0.971 | Bacteroides dorei 0.997 | Bacteroides stercoris 0.988 | [1] 0.965 | Bacteroides uniformis 1.02 | [2] 1.03 | Clostridium difficile 0.993 | Collinsella aerofaciens 0.992

CCCCCCCCc1c(CC)nc2ncnn2c1N
inactive: Akkermansia muciniphila 1.05 | Bacteroides caccae 1.03 | Bacteroides clarus 0.991 | Bacteroides dorei 0.989 | Bacteroides stercoris 0.953 | [1] 0.97 | Bacteroides uniformis 0.973 | [2] 0.995 | Clostridium difficile 0.972 | Collinsella aerofaciens 0.926

N#Cc1ccccc1NC(=O)c1snc(Cl)c1Cl
inactive: Akkermansia muciniphila 1.07 | Bacteroides caccae 0.956 | Bacteroides clarus 0.982 | Bacteroides dorei 1.01 | Bacteroides stercoris 1.15 | [1] 1 | Bacteroides uniformis 0.974 | [2] 0.9 | Clostridium difficile 0.944 | Collinsella aerofaciens 1.05

CCOC(=O)c1cnn(C)c1S(=O)(=O)NC(=O)Nc1nc(OC)cc(OC)n1
inactive: Akkermansia muciniphila 1.08 | Bacteroides caccae 0.999 | Bacteroides clarus 1.02 | Bacteroides dorei 1 | Bacteroides stercoris 1.15 | [1] 0.966 | Bacteroides uniformis 1.03 | [2] 1.06 | Clostridium difficile 0.982 | Collinsella aerofaciens 1

COC(=O)Nc1ccc(Cl)c(Cl)c1
inactive: Akkermansia muciniphila 0.817 | Bacteroides caccae 0.99 | Bacteroides clarus 0.96 | Bacteroides dorei 0.969 | Bacteroides stercoris 0.95 | [1] 0.966 | Bacteroides uniformis 0.966 | [2] 0.84 | Clostridium difficile 0.978 | Collinsella aerofaciens 1.02

CC(C)([CH2][Sn]([CH2]C(C)(C)c1ccccc1)([CH2]C(C)(C)c1ccccc1)[O][Sn]([CH2]C(C)(C)c1ccccc1)([CH2]C(C)(C)c1ccccc1)[CH2]C(C)(C)c1ccccc1)c1ccccc1
inactive: Akkermansia muciniphila 1.07 | Bacteroides caccae 0.969 | Bacteroides clarus 1.01 | Bacteroides dorei 0.989 | Bacteroides stercoris 0.969 | [1] 1.02 | Bacteroides uniformis 0.993 | [2] 1.02 | Clostridium difficile 0.956 | Collinsella aerofaciens 1.01

CCS(=O)(=O)c1nnc(N(C)C(=O)NC)s1
inactive: Akkermansia muciniphila 0.883 | Bacteroides caccae 1.02 | Bacteroides clarus 0.977 | Bacteroides dorei 1.01 | Bacteroides stercoris 1.03 | [1] 1.01 | Bacteroides uniformis 0.995 | [2] 0.995 | Clostridium difficile 0.974 | Collinsella aerofaciens 1.06

NS(=O)(=O)[O-].[NH4+]
inactive: Akkermansia muciniphila 1.11 | Bacteroides caccae 1.01 | Bacteroides clarus 1.03 | Bacteroides dorei 1.02 | Bacteroides stercoris 1.05 | [1] 1.02 | Bacteroides uniformis 1.05 | [2] 1.06 | Clostridium difficile 1.05 | Collinsella aerofaciens 0.998

COC(=O)COc1ccc(Cl)cc1C
inactive: Akkermansia muciniphila 0.917 | Bacteroides caccae 1.04 | Bacteroides clarus 0.986 | Bacteroides dorei 1.01 | Bacteroides stercoris 1.03 | [1] 1.01 | Bacteroides uniformis 1.01 | [2] 0.805 | Clostridium difficile 0.989 | Collinsella aerofaciens 1.01

CCNc1nc(N)nc(Cl)n1
inactive: Akkermansia muciniphila 0.954 | Bacteroides caccae 1.01 | Bacteroides clarus 1.02 | Bacteroides dorei 1.01 | Bacteroides stercoris 1.12 | [1] 1.03 | Bacteroides uniformis 1.02 | [2] 1 | Clostridium difficile 1.03 | Collinsella aerofaciens 0.996

COc1cc(OC)nc(NC(=O)NS(=O)(=O)c2c(Cl)nc3ccccn23)n1
inactive: Akkermansia muciniphila 1.06 | Bacteroides caccae 1.02 | Bacteroides clarus 1 | Bacteroides dorei 1.02 | Bacteroides stercoris 1.1 | [1] 1 | Bacteroides uniformis 1.02 | [2] 1.02 | Clostridium difficile 1 | Collinsella aerofaciens 1.03
